Assay results from PubChem BioAssay (NCI).
Values joined by “and” are separate entries in the source; they are usually repeats but may differ in a detail not shown here. Equal values may be shown once. About 83,000 compounds went through this panel and 20% of them were active in at least one assay; those are over-represented in the sample as a whole.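 Plates (96-well) were seeded with cells, treated with compound at one concentration, and incubated for 48 hours before percent growth was determined.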 Values without a mark were called inactive. Active and inactive are the calls of the source. How the source made its calls: active means growth percent below 10; inactive means the rest.

Assays:
Assay in all cases: NCI-60 one-dose screen, 48 h (100 = growth as untreated, 0 = no growth, -100 = all killed)
T-47D breast = tested on: T-47D breast
MDA-MB-435 melanoma = tested on: MDA-MB-435 melanoma
SW-620 colon = tested on: SW-620 colon
MCF7 breast = tested on: MCF7 breast
HCT-116 colon = tested on: HCT-116 colon
HCC-2998 colon = tested on: HCC-2998 colon
KM12 colon = tested on: KM12 colon
BT-549 breast = conditions: 10 µM

Question: What does the source list for `O=c1ccn(C2CC(O)C(COC(c3ccccc3)(c3ccccc3)c3ccccc3)O2)c(=O)[nH]1` (stereo not given)?
Answer: growth (T-47D breast; 10 µM): 84.7%; growth (T-47D breast; 100 µM): 25.7%; growth (MDA-MB-435 melanoma; 10 µM): 76.1%; growth (MDA-MB-435 melanoma; 100 µM): 45%; growth (SW-620 colon; 10 µM): 99.4%; growth (SW-620 colon; 100 µM): 62.2%; growth (MCF7 breast; 10 µM): 79.2%; growth (MCF7 breast; 100 µM): 16.5%; growth (HCT-116 colon; 10 µM): 82.2%; growth (HCT-116 colon; 100 µM): 33.9%; growth (HCC-2998 colon; 10 µM): 122%; growth (HCC-2998 colon; 100 µM): 64.2%; growth (KM12 colon; 10 µM): 90.4%; growth (KM12 colon; 100 µM): 40.3%

Question: For `COC1OCC(O)C(O)C1O` (stereo not given), which growth (T-47D breast; 10 µM) is on record?
Answer: Its growth is 105%.

Question: And the growth (BT-549 breast)?
Answer: The growth was 105%.

Question: What about the growth (MDA-MB-435 melanoma; 10 µM) of the same molecule?
Answer: The growth was 100%.

Question: What about the growth (SW-620 colon; 10 µM) of the same molecule?
Answer: Its growth is 99.3%.

Question: What about the growth (MCF7 breast; 10 µM) of the same molecule?
Answer: The growth was 90.7%.

Question: And the growth (HCT-116 colon; 10 µM)?
Answer: Its growth is 102%.

Question: What about the growth (HCC-2998 colon; 10 µM) of the same molecule?
Answer: Its growth is 107%.

Question: What about the growth (KM12 colon; 10 µM) of the same molecule?
Answer: The growth was 103%.

Question: Which results are given for `CC1=CC(C)=Nc2ccc(Cl)cc2N1`?
Answer: growth (T-47D breast; 10 µM): 102%; growth (MDA-MB-435 melanoma; 10 µM): 107%; growth (SW-620 colon; 10 µM): 98.8%; growth (MCF7 breast; 10 µM): 101%; growth (HCT-116 colon; 10 µM): 100%; growth (HCC-2998 colon; 10 µM): 103%; growth (KM12 colon; 10 µM): 100%

Question: Which results are given for `CSC1SCC2C(=O)N(C)C(C(C)C)C(=O)OCC(NC(=O)c3cnc4ccccc4n3)C(=O)NC(C)C(=O)N(C)C1C(=O)N(C)C(C(C)C)C(=O)OCC(NC(=O)c1cnc3ccccc3n1)C(=O)NC(C)C(=O)N2C` (stereo not given)?
Answer: growth (T-47D breast; 10 µM): -8.25% (active); growth (MDA-MB-435 melanoma; 10 µM): -82.8% (active); growth (SW-620 colon; 10 µM): 1.31% (active); growth (MCF7 breast; 10 µM): 2.56% (active); growth (HCT-116 colon; 10 µM): -29.5% (active); growth (HCC-2998 colon; 10 µM): -80.1% (active); growth (KM12 colon; 10 µM): -5.74% (active)

Question: With `OC(CN1CCCC2CCCCC21)c1cc2ccccc2c2ccccc12` (stereo not given) as the molecule, how does the growth (T-47D breast; 10 µM) read?
Answer: Its growth is 14.9%.

Question: What about the growth (MDA-MB-435 melanoma; 10 µM) of the same molecule?
Answer: Its growth is 32%.

Question: What about the growth (SW-620 colon; 10 µM) of the same molecule?
Answer: The growth was 27.1%.

Question: And the growth (MCF7 breast; 10 µM)?
Answer: The growth was 7.24% (active).

Question: And the growth (HCT-116 colon; 10 µM)?
Answer: Its growth is 1.99% (active).

Question: And the growth (HCC-2998 colon; 10 µM)?
Answer: The growth was 13.5%.

Question: And the growth (KM12 colon; 10 µM)?
Answer: The growth was 15.9%.

Question: How did the growth (MDA-MB-435 melanoma; 10 µM) turn out when `CN1CCN(CCCN2c3ccccc3Sc3ccc(C(F)(F)F)cc32)CC1` was run?
Answer: The growth was 27.6%.

Question: What about the growth (SW-620 colon; 10 µM) of the same molecule?
Answer: Its growth is 34.3%.

Question: And the growth (MCF7 breast; 10 µM)?
Answer: The growth was 13.9%.

Question: What about the growth (HCT-116 colon; 10 µM) of the same molecule?
Answer: Its growth is 36%.

Question: And the growth (HCC-2998 colon; 10 µM)?
Answer: The growth was -6.16% (active).

Question: What about the growth (KM12 colon; 10 µM) of the same molecule?
Answer: The growth was 40.2%.

Question: With `O=C1C=C(O)c2ccccc2C1=O.[Ag]` as the molecule, how does the growth (T-47D breast; 10 µM) read?
Answer: Its growth is 79.5%.

Question: What about the growth (MDA-MB-435 melanoma; 10 µM) of the same molecule?
Answer: The growth was 111%.

Question: And the growth (SW-620 colon; 10 µM)?
Answer: The growth was 106%.

Question: What about the growth (MCF7 breast; 10 µM) of the same molecule?
Answer: Its growth is 95.7%.

Question: What about the growth (HCT-116 colon; 10 µM) of the same molecule?
Answer: The growth was 111%.

Question: What about the growth (HCC-2998 colon; 10 µM) of the same molecule?
Answer: The growth was 88.8%.

Question: And the growth (KM12 colon; 10 µM)?
Answer: The growth was 96.4%.

Question: For `O=[N+]([O-])C1=C(c2ccccc2)SC=C(c2ccccc2)S1`, which growth (T-47D breast; 10 µM) is on record?
Answer: The growth was 51.9%.

Question: What about the growth (MDA-MB-435 melanoma; 10 µM) of the same molecule?
Answer: Its growth is 75.3%.

Question: And the growth (SW-620 colon; 10 µM)?
Answer: The growth was 62.5%.

Question: And the growth (MCF7 breast; 10 µM)?
Answer: The growth was 51.6%.

Question: What about the growth (HCT-116 colon; 10 µM) of the same molecule?
Answer: Its growth is 67%.

Question: And the growth (HCC-2998 colon; 10 µM)?
Answer: The growth was 108%.

Question: And the growth (KM12 colon; 10 µM)?
Answer: The growth was 81.3%.

Question: What does the source list for `O=C(/C=C/c1ccccn1)c1ccccc1`?
Answer: growth (T-47D breast; 10 µM): 66.9%; growth (MDA-MB-435 melanoma; 10 µM): 52.4%; growth (SW-620 colon; 10 µM): -51.3% (active); growth (MCF7 breast; 10 µM): 15%; growth (HCT-116 colon; 10 µM): -90.8% (active); growth (HCC-2998 colon; 10 µM): 62.9%; growth (KM12 colon; 10 µM): 7.87% (active)

Question: Which results are given for `NNc1c2ccccc2nc2ccccc12`?
Answer: growth (T-47D breast; 10 µM): 74.6%; growth (MDA-MB-435 melanoma; 10 µM): 49.4%; growth (SW-620 colon; 10 µM): 43.9%; growth (HCT-116 colon; 10 µM): 40.1%; growth (HCC-2998 colon; 10 µM): 57.1%; growth (KM12 colon; 10 µM): 36.7%

Question: For `CCCCCC(C)c1ccc(O)c(C)c1` (stereo not given), which growth (T-47D breast; 10 µM) is on record?
Answer: Its growth is 101%.

Question: What about the growth (MDA-MB-435 melanoma; 10 µM) of the same molecule?
Answer: The growth was 105%.

Question: What about the growth (SW-620 colon; 10 µM) of the same molecule?
Answer: Its growth is 105%.

Question: What about the growth (MCF7 breast; 10 µM) of the same molecule?
Answer: The growth was 92%.

Question: And the growth (HCT-116 colon; 10 µM)?
Answer: Its growth is 95.8%.

Question: What about the growth (HCC-2998 colon; 10 µM) of the same molecule?
Answer: Its growth is 103%.

Question: And the growth (KM12 colon; 10 µM)?
Answer: The growth was 106%.

Question: For `CCN1/C(=C/C=C/C=C/c2sc3ccccc3[n+]2CC)Sc2ccccc21`, which growth (T-47D breast; 10 µM) is on record?
Answer: Its growth is -32.2% (active).

Question: And the growth (MDA-MB-435 melanoma; 10 µM)?
Answer: The growth was -76.9% (active).

Question: What about the growth (SW-620 colon; 10 µM) of the same molecule?
Answer: Its growth is -31.1% (active).

Question: What about the growth (MCF7 breast; 10 µM) of the same molecule?
Answer: The growth was -44.2% (active).

Question: What about the growth (HCT-116 colon; 10 µM) of the same molecule?
Answer: The growth was -25.9% (active).

Question: What about the growth (HCC-2998 colon; 10 µM) of the same molecule?
Answer: The growth was -88.5% (active).

Question: And the growth (KM12 colon; 10 µM)?
Answer: Its growth is -88.3% (active).

Question: With `CC(C)C1=C(O)C2=C(C(=O)C1=O)C1(C)CCCC(C)(C)C1CC2O` (stereo not given) as the molecule, how does the growth (MCF7 breast; 100 µM) read?
Answer: Its growth is -23.1% (active) and -78.3% (active).

Question: Which results are given for `NC(=O)SCC(=O)NNc1ccccc1`?
Answer: growth (T-47D breast; 10 µM): 73.5%; growth (MDA-MB-435 melanoma; 10 µM): 101%; growth (SW-620 colon; 10 µM): 87.5%; growth (MCF7 breast; 10 µM): 94.2%; growth (HCT-116 colon; 10 µM): 94.6%; growth (HCC-2998 colon; 10 µM): 103%; growth (KM12 colon; 10 µM): 81.3%

Question: For `O=C1C=CC(=CC=C2C=CN(CCCCCCCCCCCO)C=C2)C=C1`, which growth (BT-549 breast) is on record?
Answer: Its growth is -11% (active).

Question: And the growth (MDA-MB-435 melanoma; 10 µM)?
Answer: The growth was 18.9%.

Question: And the growth (SW-620 colon; 10 µM)?
Answer: Its growth is 41.9%.

Question: And the growth (MCF7 breast; 10 µM)?
Answer: The growth was 8.64% (active).

Question: What about the growth (HCT-116 colon; 10 µM) of the same molecule?
Answer: The growth was 23.3%.

Question: And the growth (HCC-2998 colon; 10 µM)?
Answer: The growth was 57.9%.

Question: What about the growth (KM12 colon; 10 µM) of the same molecule?
Answer: Its growth is 24.2%.
